# Laboratory results: PubChem BioAssay AID1851 (National Center for Advancing Translational Sciences (NCATS), 2009)
# Screen size: about 16,000 compounds; about 5,700 (36%) were called active. Inconclusive results (about 24%) are left out. Some of the results follow. A number with no mark means an inactive call. Calls come from the whole dose curve; as a rule, active = well fitted curve in the direction sought with a large enough effect; inconclusive = small, poorly fitted or top-dose-only effect, or effect the other way; inactive = no such curve, though single readings can be large or run the other way.
# Target: Cytochrome P450 1A2 (Homo sapiens) (UniProt P05177)
# Sequence (P05177 whole entry, looked up): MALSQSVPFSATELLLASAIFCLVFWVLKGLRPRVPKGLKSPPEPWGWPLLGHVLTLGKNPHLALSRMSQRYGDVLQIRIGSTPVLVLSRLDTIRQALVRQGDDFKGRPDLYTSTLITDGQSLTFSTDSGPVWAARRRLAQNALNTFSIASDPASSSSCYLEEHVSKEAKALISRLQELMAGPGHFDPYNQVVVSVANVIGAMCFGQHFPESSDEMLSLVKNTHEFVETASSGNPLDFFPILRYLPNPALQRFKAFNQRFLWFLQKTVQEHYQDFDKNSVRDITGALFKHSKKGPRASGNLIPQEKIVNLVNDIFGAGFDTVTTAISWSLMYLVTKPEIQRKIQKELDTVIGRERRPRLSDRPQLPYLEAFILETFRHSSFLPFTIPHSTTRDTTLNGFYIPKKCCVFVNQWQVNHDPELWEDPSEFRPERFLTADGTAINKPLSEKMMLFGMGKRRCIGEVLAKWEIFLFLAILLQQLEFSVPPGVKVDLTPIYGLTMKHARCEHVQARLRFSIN
# Test: Cytochrome panel assay with activity outcomes
# Details: recombinant CYP, pro-luciferin dealkylation, luminescence, p450-cyp1a2; series mostly up to 57.1 µM; activity, negative = inhibition: at the top concentration
# % is set by controls: 0 for no effect and ±100 for the full control effect.
SMILES,AC50,"activity, negative = inhibition"
CC(=O)C1=NOC(CNC(=O)c2c(-c3ccccc3Cl)noc2C)C1 (stereo not given),–,4.12%
Cc1oc(-c2ccccc2F)nc1CSCC(=O)NCc1ccc2c(c1)OCO2,1.58 µM (active),–
Cc1cc(C)n(C(=O)c2cc3c(s2)CCCC3)n1,0.282 µM (active),–
CN(C(=O)C(Cl)Cl)c1ccc(OC(=O)c2ccco2)cc1,–,-3.35% [at 25.6 µM]
Cc1ccc2nc(-c3ccc(NC(=O)Cc4cccs4)cc3)[nH]c2c1,0.631 µM (active),–
CCc1ccc(N(C(=O)c2snc(C(N)=O)c2N)C(C(=O)NCCC(C)C)c2c[nH]c3ccccc23)cc1 (stereo not given),–,-21.5%
CCCCNC(=O)[C@@H]1Cc2ccccc2N1C(=O)[C@H](N)CC,20 µM (active),–
O=P(O)(CCP(=O)(O)c1ccccc1)c1ccccc1,–,-14.2% [at 11.4 µM]
CCOc1cc(C)ccc1OCc1nnc(SCC(=O)c2cccc([N+](=O)[O-])c2)n1CC,–,-13%
O=C(CCc1ccc(S(=O)(=O)NC2CCCCC2)cc1)N(Cc1ccccc1)Cc1ccccc1,1.58 µM (active),–
CNc1ccnc(-c2ccccc2CN(C)C)n1,12.6 µM (active),–
Cc1c(NC(=O)CSc2nnc3c4ccccc4n(CCc4ccccc4)c3n2)c(=O)n(-c2ccccc2)n1C,–,-27.3%
CN(Cc1ccco1)c1ccnc(-c2ccoc2)n1,12.6 µM (active),–
c1ccc(-c2nc(CSc3n[nH]c(-c4cccs4)n3)cs2)cc1,2.82 µM (active),–
COc1ccc(OC)c(CNC(=O)CCNC(=O)Cn2ccc3ccccc3c2=O)c1,–,-21.6%
CCOC(=O)CSc1cc(=O)n(C)c2cc(Cl)ccc12,1.26 µM (active),–
Cc1nc2cnc(Nc3ccccc3)nc2n(C2CC2)c1=O,1 µM (active),–
CCN(CC)S(=O)(=O)c1cccc(C(=O)N[C@H](C(=O)OCC(=O)NC(=O)NC)C(C)C)c1,–,0.134%
CCOc1ccc(CSC(CC(=O)O)C(=O)O)cc1 (stereo not given),–,-24.2%
COc1cc(C)ccc1OCCCOc1ccccc1Br,1.58 µM (active),–
COc1ccccc1CNC(=O)C/C(C)=N/NC(=O)Cc1ccccc1,–,-20.9%
CCC(=O)O[C@@]1(C(=O)CCl)[C@@H](C)C[C@@H]2[C@H]3CCC4=CC(=O)C=C[C@@]4(C)[C@]3(F)[C@@H](O)C[C@@]21C,inactive,–
COc1ccc(CSC2=C(C#N)C(=O)NC3(CCCCC3)S2)cc1,–,-5.77% [at 2.29 µM]
COc1ccccc1CNc1nc(-c2ccc3c(c2)OCO3)nc2ccccc12,0.631 µM (active),–

SMILES,AC50,"activity, negative = inhibition"
CCCCNC(=O)C1C2C=CC3(CN(Cc4ccccc4Cl)C(=O)C13)O2 (stereo not given),–,-27%
CC(=O)N1c2c(cc(Br)cc2S(=O)(=O)NCC2COc3ccccc3O2)CC1C (stereo not given),3.16 µM (active),–
CCCCCC/C(C)=C1/SC(=S)NC1=O,2.51 µM (active),–
OCCNc1nc(SCc2ccccc2)nc2sc3c(c12)CCC3,1 µM (active),–
Cc1cc(C)cc(-n2c(C)cc(C=C(C#N)C#N)c2C)c1,–,-17.1%
O=C(c1cc(C(F)(F)F)cc(C(F)(F)F)c1)N1CCC[C@@]2(CCN(c3ccccc3)C2)C1,–,-17.8%
C=CCNC(=O)c1csc(-c2ccccc2)n1,0.631 µM (active),–
CCOC(=O)CSc1nnc(Cc2cc(=O)[nH]c(=O)[nH]2)n1-c1cccc(OC)c1,–,-6.04%
c1ccc(/C(=N/Nc2nc3ccccc3s2)c2ccccn2)cc1,3.16 µM (active),–
COc1cccc(CSc2nnc(C(F)(F)F)n2Cc2ccc(F)cc2)c1,11.2 µM (active),–
Cc1ccc(S(=O)(=O)Nc2ccc(=O)n(Cc3ccc(Cl)c(Cl)c3)c2)cc1,25.1 µM (active),–
Cc1ccccc1NC(=O)C(C)c1cccc(C(=O)c2ccccc2)c1 (stereo not given),11.2 µM (active),–
COc1ccc(CCNC(=O)c2ccc3c(=O)n(Cc4ccco4)c(=S)[nH]c3c2)cc1OC,25.1 µM (active),–
O=C(OC(C(=O)NC1CCCC1)c1ccncc1)C1=Cc2ccccc2OC1 (stereo not given),11.2 µM (active),–
N#Cc1cccc(-c2nc(NCc3cccs3)c3ccccc3n2)c1,0.316 µM (active),–
c1ccc(SCc2nc3ccccc3[nH]2)cc1,11.2 µM (active),–
O=c1cc(CSc2ccccc2)[nH]c(=S)[nH]1,–,-15.1%
Cc1ccccc1OCCNc1ccc(C(F)(F)F)cc1[N+](=O)[O-],0.891 µM (active),–
CCC#CCOCC(=O)Nc1ccccc1,25.1 µM (active),–
O=C(NCCN1CCCC1)C1(S(=O)(=O)c2ccc(Cl)cc2)CC1,–,-19.8%
O=C(c1csnn1)N1CCC2(CC1)CN(c1ccccn1)C2,–,-12%
CC(=O)O[C@H]1C2=CO[C@H](C)[C@H]3[C@H]4C5=C([C@H](O)[C@H]6O[C@@H]6C5=O)[C@H](O[C@H]4C)[C@@]23C(=O)[C@H]2O[C@@H]21,–,-0.486% [at 11.4 µM]
N=C(N)SCCc1ccc(OCc2ccc([N+](=O)[O-])cc2)cc1,31.6 µM (active),–
c1nc(NCCN2CCOCC2)c2cc(-c3ccc4c(c3)OCO4)ccc2n1,2.51 µM (active),–

SMILES,AC50,"activity, negative = inhibition"
CC1=CC2=NC(=O)CC(C)(C(=O)N(CC(=O)NC(C)(C)C)Cc3cccs3)N2C=C1 (stereo not given),–,11.6%
CC(C)n1nnnc1-c1cc(Cl)cc(Cl)c1,8.91 µM (active),–
CN(C)Cc1ccc(O)c(CN(C)C)n1,–,-8.37% [at 11.4 µM]
O=C(c1cc(C(F)(F)F)cc(C(F)(F)F)c1)N1CCC2(CC1)CN(c1ccncc1)C2,–,3.89%
COC(=O)[C@@H]1CC[C@H](C)[C@@H](c2ccc(C)cc2)N1C(=O)c1ccc(/C=N\O[C@@H](C)CN2CCCc3nc(C)c(C)cc32)cc1,–,-8.09% [at 11.4 µM]
O=C(CSc1nnc(SCc2cccc3ccccc23)s1)c1ccc2c(c1)OCO2,2.24 µM (active),–
c1ccc(-c2noc(CSc3nnnn3C3CCCCC3)n2)cc1,2.24 µM (active),–
CCCN[C@@H](C)C(=O)Nc1ccccc1C,–,-15.8%
CCn1c(O)c(/C=N/N=C2CCCC2)c2ccc(C3=NNC(=O)CC3)cc21,–,-21%
O=C(O)[C@H]1CCCNC1,–,-5.56%
CCN(CC)CCOC(=O)c1cc(Cl)c(N)cc1OC,12.6 µM (active),–
Cc1ccc(NC(=S)c2nc3ccccc3s2)cc1,0.562 µM (active),–
CCCc1cc(=O)oc2c(CN3CCOCC3)c(O)ccc12,14.1 µM (active),–
CCOC(=O)C1=C(c2ccccc2)N=c2s/c(=C\c3ccco3)c(=O)n2C1c1cccs1 (stereo not given),6.31 µM (active),–
O=S(=O)(O)c1nc2ccccc2n1Cc1ccccc1,–,-14.6%
CCOc1ccc2[nH]c(=O)c(CN(CCc3ccccc3)C(=O)N3CCCC3)cc2c1,14.1 µM (active),–
O=C(CSc1nnc(Cn2nnc3ccccc32)o1)Nc1cccc(Cl)c1,12.6 µM (active),–
COc1ccc(-n2c(=O)c(-c3cccs3)nc3cnc(Nc4cccc(OC)c4)nc32)cc1,–,-19.5%
CC(C)(N)CO[C@H]1C[C@H]2CC[C@@]1(C)C2(C)C,–,-8.25% [at 11.4 µM]
COC(=O)C1C(O)=C(C=NCc2ccccc2)C(=O)CC1(C)C (stereo not given),–,-9.45%
Cc1cc(N)ccc1NC(=O)c1ccccc1,3.16 µM (active),–
COc1ccccc1N1CCN(C(=O)/C=C/c2ccc3c(c2)OCO3)CC1,25.1 µM (active),–
O=c1c(-c2nnc(SCc3ccc(Cl)c(Cl)c3)o2)cccn1Cc1ccccc1,–,-26.4%
CC(C)C(=O)Cc1ccc2ccccc2n1,3.16 µM (active),–

SMILES,AC50,"activity, negative = inhibition"
COc1ccc(C2CC(=O)c3cnc(Nc4cc(C)cc(C)c4)nc3C2)cc1 (stereo not given),14.1 µM (active),–
COc1ccc(-c2cc(C(F)(F)F)nc(NCc3cccnc3)n2)cc1,0.794 µM (active),–
C[N+](C)(C)CC(=O)O,–,-10.1%
Cn1nc(C(F)(F)F)c(/C=N/OCc2c(Cl)cccc2Cl)c1Cl,1.26 µM (active),–
COc1ccc(NC(=O)C2(c3ccc(NC(=O)c4ccc(OC(C)=O)cc4)cc3)CCCC2)cc1,–,6.01%
CN(C)CCCNC(=O)c1cc2c3ccccc3n(C)c2s1,14.1 µM (active),–
O=C(CSc1ccc(Cl)cc1)Nc1ccc(N2CCN(c3ccccc3)CC2)c(F)c1,–,-16.6%
CCOC(=O)c1cc(-c2ccccc2)sc1NC(=O)C(C)(C)C,–,-12.1%
CN(C)CCO[C@@H](c1ccc(Cl)cc1)c1ccccn1,–,-0.205% [at 25.6 µM]
CC(C)(CO)Cc1cc(C(C)(C)C)c(O)c(C(C)(C)C)c1,25.1 µM (active),–
Nc1n[nH]c2ccccc12,–,-9.07% [at 2.29 µM]
COc1ccc(CSc2nnnn2C)cc1[N+](=O)[O-],14.1 µM (active),–
C[C@@]1(C(NC(=O)Cc2ccc(C(F)(F)F)cc2)c2ccc(-c3ccccc3)cc2)C[C@H]1C1CCCCC1 (stereo not given in full),inactive,–
CN[C@@H]1[C@H](O[C@H]2[C@@H](O[C@@H]3[C@@H](O)[C@@H](O)[C@@H](N=C(N)N)[C@@H](O)[C@@H]3N=C(N)N)O[C@@H](C)[C@]2(O)CO)O[C@H](CO)[C@@H](O)[C@@H]1O,–,-4.23% [at 25.6 µM]
Cc1ccc(CCNC(=O)C2CC(c3ccccc3[N+](=O)[O-])=NO2)cc1 (stereo not given),6.31 µM (active),–
C[C@@]12C[C@H](O)[C@@H]3[C@H](CCC4=CC(=O)CC[C@]43C)[C@H]1CC[C@@H]2c1csc(N)n1,–,-9.78% [at 2.29 µM]
COc1cc(O)oc1C=Nc1ccc(C(F)(F)F)cc1,0.501 µM (active),–
Cc1nn(-c2ccccc2)c2c1C(c1ccc(O)c(O)c1)N1C(=N2)C(Nc2ccccc2)=Nc2ccccc21 (stereo not given),–,-3.72%
NC(=O)C1(N2CCCCC2)CCN(C(=S)Nc2ccc(Cl)cc2)CC1,–,-4.97%
Nc1ncnc2c1nc(-c1ccccc1)n2[C@H]1O[C@@H](CO)[C@@H](O)[C@H]1O,–,-16.8% [at 2.29 µM]
Cl/C(=C\n1cncn1)c1ccc(Cl)cc1Cl,0.0631 µM (active),–
COc1ncc2nc(-c3ccccc3)c(=O)n(C)c2n1,1.58 µM (active),–
Cn1cc(/C=N/n2cnc3sc4c(c3c2=O)CCCC4)c2ccccc21,14.1 µM (active),–
